Screening data: PubChem BioAssay, National Center for Advancing Translational Sciences (NCATS)
In the library only some 1.3% were active in any assay of this set; here they are far more common.
TRPV1 agonist: human TRPV1 agonism. activation, % at 8.33 µM. actives 0.19% (n = 320,000). Q8NER1. AID 540275. TRPV1-expressing cells, Fluo-8 calcium influx, agonist mode; in the data active = activation above about 80%; inconclusive = between about 30% and that limit; note: 0% is about no effect
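Fluo-8 calcium influx in TRPV1-expressing cells, kinetic read (ex 480/em 520 nm). Compound added and read 3 min for agonist activity, followed by capsaicin at EC20 final and 2 min further read for enhancement.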
KCNH2 WT inh: KCNH2 (human, wildtype) channel inhibition; actives 0.37% (n = 340,000); U2OS, BacMam KCNH2, thallium flux FluxOr; hits give low values; AID 720551; activity change, % at 1.84 µM; Q12809;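 active = maximum activity change below -70%; inconclusive = maximum activity change between -70% and -50%; inactive = maximum activity change above -50%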; note: % is set by controls: 0 for no effect and ±100 for the full control effect
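U2OS cells were transduced with wild-type KCNH2 virus (2.03 x 10^8 / mL) for 4 h at room temperature, then cultured overnight at 37 C. Thallium flux was read with FluxOr dye. Rate constants were normalized to DMSO controls.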
KCNH2 3.1 inh: KCNH2 3.1 (human) potassium channel inhibition | actives 0.95% (n = 340,000) | U2OS KCNH2 3.1, thallium flux FluxOr; hits give low values | activity change, % (tested at about 1.8 µM);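 active = maximum activity change below -70%; inconclusive = maximum activity change from -70% to -50%; inactive = maximum activity change above -50%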;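 note: thallium influx rate constant from kinetic fluorescence after stimulation buffer; % is set by controls: 0 for no effect and ±100 for the full control effect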
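Channel expression came from 3.1 mutant virus (1.77 x 10^8 /mL) applied to suspended U2OS cells for 4 h. Flux was tracked with FluxOr dye plus Red40 quencher, and kinetic rate constants normalized to controls.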
TRPV1 PAM: enhances activation of the human vanilloid receptor TRPV1; TRPV1-expressing cells, Fluo-8 calcium influx, capsaicin EC20 potentiation; potentiation, % at 8.33 µM; actives 0.02% (n = 320,000); in the data active = potentiation above about 80%; inconclusive = between about 30% and that limit; note: 0% is about no effect
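TRPV1-expressing cells were cultured overnight at 35.5C and loaded with Fluo-8 calcium dye for 40 to 90 min at room temperature. After a 10 s baseline, compound was added and calcium influx was read kinetically for 3 min (ex 480/em 520 nm).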
MBNL1-CUG inh: inhibitors of human MBNL1 binding to CUG repeat RNA; AID 2675; Potency, µM (doses to about 57.5 µM), without a hit: top-dose activity change, negative = inhibition, actives largely listed as inhibitors; TR-FRET MBNL1-His/biotin-(CUG)12 binding, 665/545 ratio; actives 0.036% (n = 280,000); Q9NR56; active = well fitted inhibition curve with a large enough effect in the signal ratio, with a control signal flat, not every such curve was filed as active; inconclusive = small, poorly fitted or top-dose-only effect, or effect the other way, or a change in a side signal; inactive = no such curve, though single readings can be large or run the other way; the % refers to the signal ratio; note: potency is the fitted concentration of half-maximal effect; % is set by controls: 0 for no effect and ±100 for the full control effect
Target sequence (Q9NR56 whole entry, looked up): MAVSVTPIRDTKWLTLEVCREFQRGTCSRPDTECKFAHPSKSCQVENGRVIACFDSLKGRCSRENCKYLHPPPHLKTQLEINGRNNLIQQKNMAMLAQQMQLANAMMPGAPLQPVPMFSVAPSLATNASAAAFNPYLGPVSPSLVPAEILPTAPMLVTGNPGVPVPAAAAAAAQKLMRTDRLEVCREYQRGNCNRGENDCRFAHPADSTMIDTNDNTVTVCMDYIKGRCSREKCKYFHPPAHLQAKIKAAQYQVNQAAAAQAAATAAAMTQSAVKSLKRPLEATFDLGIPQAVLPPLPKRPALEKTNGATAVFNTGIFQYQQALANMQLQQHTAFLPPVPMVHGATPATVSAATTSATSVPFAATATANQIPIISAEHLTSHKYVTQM
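Compound titration spanned 92 nM–58 uM against the MBNL1-His/biotin-(CUG)12 complex. After 60 min at room temperature with 5 nM streptavidin-XL665 and 0.055 ng/ul terbium anti-His, ratiometric 665/545 nm emission (Ex 340 nm) normalized to controls.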
An asterisk follows results filed as active.

`COc1cc(CN(C)C(C)C(=O)Nc2ccc([N+](=O)[O-])cc2Cl)ccc1OC(F)F` (configuration not stated) gave TRPV1 agonist -4.0, KCNH2 WT inh -95.0*, KCNH2 3.1 inh inconclusive, TRPV1 PAM -10.5 and MBNL1-CUG inh 20.3%.
Screening CCN1CCN(c2ccc(S(=O)(=O)N3CCCCC3)cc2NC(=O)/C=C/c2ccc(OC(F)F)cc2)CC1 returned TRPV1 agonist 9.6, KCNH2 WT inh -89.9*, KCNH2 3.1 inh -79.7* and TRPV1 PAM -7.2.
CCCCCC1CC(CC(=O)Nc2ccc([N+](=O)[O-])cc2)C(=O)O1 (configuration not stated) was read as TRPV1 agonist 2.2, KCNH2 3.1 inh -71.3*, TRPV1 PAM -2.9 and MBNL1-CUG inh 16.7%.
`Cc1[nH]n(-c2ccc([N+](=O)[O-])cc2)c(=O)c1C=NCCN1CCN(C(=O)c2ccc(F)cc2)CC1` gave TRPV1 agonist 0.8, KCNH2 WT inh 1.4, KCNH2 3.1 inh -16.0, TRPV1 PAM -3.6 and MBNL1-CUG inh 17.8%.
For CS(=O)(=O)N1CCC(C(=O)N2CCN(C(c3ccccc3)c3ccccc3)CC2)CC1 the results were TRPV1 agonist 17.1, KCNH2 3.1 inh -1.7, TRPV1 PAM -40.0 and MBNL1-CUG inh -1.3%.
Screening CSc1ccc(/C=C/C(=O)Nc2ccccc2)cc1 returned TRPV1 agonist 89.7*, KCNH2 WT inh -1.0, KCNH2 3.1 inh -7.9, TRPV1 PAM 3.8 and MBNL1-CUG inh -5.3%.
CC(C)(C)c1ccc(C(=O)Nc2cccc([N+](=O)[O-])c2)cc1 was read as TRPV1 agonist 84.5*, KCNH2 WT inh -4.6, KCNH2 3.1 inh -17.5, TRPV1 PAM -2.3 and MBNL1-CUG inh 4.9%.
`CCN(CC(=O)NCCc1ccc(S(N)(=O)=O)cc1)Cc1ccccc1` gave TRPV1 agonist 2.7, KCNH2 WT inh 7.6, KCNH2 3.1 inh -74.4*, TRPV1 PAM 23.0 and MBNL1-CUG inh -4.0%.
`O=C(Nc1cccc2cccnc12)c1ccc(Br)cc1` gave TRPV1 agonist 14.4 and TRPV1 PAM 12.4.
For COc1ccccc1C1c2[nH]c3ccccc3c2C[C@H]2C(=O)N(C3CCN(Cc4ccccc4)CC3)CC(=O)N12 (some centres not stated) the results were TRPV1 agonist -4.1, KCNH2 WT inh -105.7*, KCNH2 3.1 inh -36.6, TRPV1 PAM 23.9 and MBNL1-CUG inh -4.9%.
`c1ccc(Cn2cc(-c3ccccc3)cn2)cc1` gave TRPV1 agonist 1.7, KCNH2 WT inh -2.1, KCNH2 3.1 inh -7.0 and TRPV1 PAM -6.8.
Screening CCn1c(N2CCN(C(=O)Nc3ccc(F)cc3)CC2)nc2ccccc21 returned TRPV1 agonist inconclusive, KCNH2 WT inh 40.6, KCNH2 3.1 inh -3.5, TRPV1 PAM -21.6 and MBNL1-CUG inh 9.6%.
O=C(CN(c1ccccc1Cl)S(=O)(=O)c1ccccc1)N/N=C/c1ccccc1C(=O)O was read as TRPV1 agonist -3.1, KCNH2 WT inh 7.1, KCNH2 3.1 inh -1.7, TRPV1 PAM 0.5 and MBNL1-CUG inh 0.7%.
Screening C/C=C(\C)C(=O)NCCN1C2=NC[C@H](Cc3ccccc3)N2C[C@H]1Cc1ccc(O)cc1 returned TRPV1 agonist 0.9, KCNH2 WT inh 3.0, KCNH2 3.1 inh -10.2, TRPV1 PAM 4.6 and MBNL1-CUG inh -10.8%.
`COc1ccccc1/C=C/C=c1\sc2nc(=O)c(Cc3ccccc3)nn2c1=O` gave TRPV1 agonist 4.8, KCNH2 WT inh -140.0*, KCNH2 3.1 inh -162.8*, TRPV1 PAM -12.7 and MBNL1-CUG inh 3.7%.
For COc1ccc(CNC(=O)C2CCCN2C(=O)Nc2cccc(Cl)c2)cc1 (configuration not stated) the results were KCNH2 WT inh -2.7 and KCNH2 3.1 inh 8.0.
COc1ccc([N+](=O)[O-])cc1NC(=O)C(C)N(C)Cc1cccc(OC)c1OC (configuration not stated) was read as TRPV1 agonist inconclusive, KCNH2 WT inh -4.7, KCNH2 3.1 inh 0.2, TRPV1 PAM -15.6 and MBNL1-CUG inh -2.7%.
`N#Cc1sc2nc(C3CC3)cc(-c3ccc(Cl)cc3)c2c1N` gave TRPV1 agonist -5.5, KCNH2 WT inh -6.5, KCNH2 3.1 inh -72.1*, TRPV1 PAM -33.6 and MBNL1-CUG inh inconclusive.
For CCCNC(=O)C(Cc1ccccc1F)NC(=O)c1ccc(C#N)cc1 (configuration not stated) the results were TRPV1 agonist 17.0, KCNH2 WT inh 6.9, KCNH2 3.1 inh -99.1* and TRPV1 PAM -19.8.
`CCCNC(=O)C(Cc1ccccc1C)NC(=O)c1ccc(C#N)cc1` (configuration not stated) gave TRPV1 agonist 5.7, KCNH2 WT inh -9.0, KCNH2 3.1 inh -9.8 and TRPV1 PAM -7.8.
For CC(=O)N1C(=O)N(C(C)=O)C2C1N(C)C(=O)N2C(C)=O (configuration not stated) the results were TRPV1 agonist -5.0, KCNH2 WT inh 8.5, KCNH2 3.1 inh 11.2, TRPV1 PAM 3.2 and MBNL1-CUG inh 9.2%.
CCCCN1C[C@H](c2ccccc2)[C@@H](CC(=O)NC)C1=O was read as KCNH2 WT inh 1.6 and KCNH2 3.1 inh 3.6.
For O=C(N/N=C/c1ccc(O)cc1)/C(=C/c1ccccc1)CCO the results were TRPV1 agonist -2.7, KCNH2 WT inh -3.4, KCNH2 3.1 inh -88.2*, TRPV1 PAM 17.0 and MBNL1-CUG inh 9.5%.
`Cc1ccc(C)c(CNc2ccc(S(=O)(=O)N3CCCCC3)cc2)c1` gave TRPV1 agonist 3.4, KCNH2 WT inh -155.0*, KCNH2 3.1 inh -100.4* and TRPV1 PAM 14.4.
For Cc1cc2c(Nc3cccc(O)c3)ncnc2s1 the results were TRPV1 agonist 25.1, KCNH2 WT inh -2.3, KCNH2 3.1 inh 13.3, TRPV1 PAM 10.5 and MBNL1-CUG inh -6.8%.
For Cn1c(CN2CCCCC2)nc2cc([N+](=O)[O-])ccc21 the results were TRPV1 agonist -7.8, KCNH2 WT inh 11.9, KCNH2 3.1 inh -185.4*, TRPV1 PAM 10.6 and MBNL1-CUG inh inconclusive.
`COc1ccc(NC(=O)c2ccc3[nH]c(=O)c(=O)[nH]c3c2)c(OC)c1` gave TRPV1 agonist 1.8, KCNH2 WT inh 8.0, KCNH2 3.1 inh 1.2, TRPV1 PAM 5.9 and MBNL1-CUG inh 5.1%.
`Nn1c(SCC(=O)Nc2cccnc2Cl)nnc1-c1ccccc1` gave TRPV1 agonist -3.6, KCNH2 WT inh -8.7, KCNH2 3.1 inh 7.1 and TRPV1 PAM -0.2.
Screening O=C(O)CC1(CC(=O)Nc2ccc3ccccc3n2)CCCCC1 returned TRPV1 agonist -0.2, KCNH2 WT inh 2.8, KCNH2 3.1 inh -4.0, TRPV1 PAM 13.4 and MBNL1-CUG inh -2.2%.
